From PubChem BioAssay (EPA / NIEHS)
Inconclusive results are not listed. Calls of active or inactive are those of the source. Rule for the calls: active = hit-call score of the fitted dose curve at least 0.9, where 1 is the maximum; inconclusive = response in the unintended direction; inactive = score below 0.9.

What was measured:
[1] = biological target: Estrogen receptor (Homo sapiens) (UniProt P03372); experiment: OT_ER_ERaERa_1440: Odyssey Thera (OT) 24-hour HEK293T Protein-Complementation Assay for Estrogen Receptor-alpha/-alpha Homodimer (AID 2283349);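 note: hits raise fluorescence above DMSO for agonists and antagonists alike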
Summary of the method: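 Cells (HEK293T) carrying the fragment-tagged ERα LBD (aa 310-547) pair are treated with chemical for 24 hours. Nuclear and/or cytoplasmic fluorescence is then quantified on a laser scanning cytometer. Activity is scored as signal gain against DMSO.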

[2] = biological target: Estrogen receptor (Homo sapiens) (UniProt P03372); experiment: OT_ER_ERaERa_0480: Odyssey Thera (OT) 8-hour HEK293T Protein-Complementation Assay for Estrogen Receptor-alpha/-alpha Homodimer (AID 2283351);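 note: rise in fluorescence from reassembled reporter fragments on ERα LBD homodimer in nucleus or whole cell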
Summary of the method: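 Measures ERα LBD (aa 310-547) homodimer complementation in stably transfected HEK293T at 8 h post-dose, with fluorescence intensity quantified on a laser scanning cytometer relative to DMSO controls.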

[3] = biological target: T1, Estrogen receptor (Homo sapiens) + Estrogen receptor beta (Homo sapiens) (UniProt P03372+Q92731); experiment: OT_ER_ERaERb_0480: Odyssey Thera (OT) 8-hour HEK293T Protein-Complementation Assay for Estrogen Receptor-alpha/-beta Heterodimer (AID 2283352)
Summary of the method: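 HEK293T protein-fragment complementation assay of ER-alpha/ER-beta LBD heterodimerisation, read 8 h after dosing. Mean nuclear/cytoplasmic fluorescence intensity measured by laser scanning cytometry; gain of signal fitted relative to DMSO.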

[4] = biological target: T1, Estrogen receptor (Homo sapiens) + Estrogen receptor beta (Homo sapiens); experiment: OT_ER_ERaERb_1440: Odyssey Thera (OT) 24-hour HEK293T Protein-Complementation Assay for Estrogen Receptor-alpha/-beta Homodimer (AID 2283356);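 note: heteromer of ER alpha and ER beta binding domains; hits raise reporter fluorescence and both agonists and antagonists give an increase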
Summary of the method: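 HEK293T stably expressing a PCA of ER alpha LBD (aa 310-547) and ER beta LBD (aa 263-489). After 24 h compound exposure, mean fluorescence intensity in nucleus (agonists) or nucleus and cytoplasm (antagonists) measured by laser scanning cytometry versus vehicle.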

[5] = biological target: Estrogen receptor beta (Homo sapiens) (UniProt Q92731); experiment: OT_ER_ERbERb_0480: Odyssey Thera (OT) 8-hour HEK293T Protein-Complementation Assay for Estrogen Receptor-beta/-beta Homodimer (AID 2283357);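 note: active means signal gain over DMSO baseline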
Summary of the method: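 Homodimerization of ER-beta LBD measured by protein-fragment complementation in HEK293T; 8 h dosing; fixed, Draq5 counterstain; fluorescence intensity gain over DMSO baseline, positive fitting direction; laser scanning cytometry.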

[6] = biological target: rat Mineralocorticoid Receptor (MR), Nr3c2 (gene 25672) (UniProt P22199); experiment: NVS_NR_rMR: NovaScreen (NVS) Nuclear Receptor Binding Assay for rat Mineralocorticoid Receptor (MR) (AID 2283355)
Procedure: NVS_NR_rMR is a biochemical, single-readout assay that uses extracted gene-proteins from Adrenalectomized rat brain supernatant in a tissue-based cell-free assay. Measurements were taken 24 hours after chemical dosing in a 96-well plate.NVS_NR_rMR is one of one assay component(s) measured or calculated from the NVS_NR_rMR assay. It is designed to make measurements of radioligand binding, a form of binding reporter, as detected with scintillation counting signals by Lysate-based radiodetection technology.Data from the assay component NVS_NR_rMR was analyzed into 1 assay endpoint. This assay endpoint, NVS_NR_rMR, was analyzed in the positive analysis fitting direction relative to DMSO as the negative control and baseline of activity. Using a type of binding reporter, loss-of-signal activity can be used to understand changes in the binding as they relate to the gene Nr3c2. Furthermore, this assay endpoint can be referred to as a primary readout, because the performed assay has only produced 1 assay endpoint. To generalize the intended target to other relatable targets, this assay endpoint is annotated to the nuclear receptor intended target family, where the subfamily is steroidal.
Binding assays used specific radioligands (tritiated, iodinated) with non-radioactive competitive displacement ligands in agonist or antagonist protocols (as indicated) and various reference compounds and inhibitors to titrate specific binding to receptors and transporters. Most enzyme assays (CYPs, kinases, phosphatases, proteases, HDACs) used recombinant protein and specific substrates (fluorescence mostly, some colorimetric and radioactive) and inhibitors, followed by a biochemical separation of substrate and product. All assays for the biochemical HTS were initially run in duplicate at a single concentration (10 uM for CYP450 assays and 25 uM for all others). […] Each assay was run with positive and negative controls, and concurrent controls on every plate. The follow-up (secondary) screen tested active chemical-pairs in concentration series, as well as a few additional assays not tested in the primary screen, some selected negative inactives, and several cases re-run in the concentration series for confirmatory purposes.

[7] = biological target: Androgen Receptor/SRC-1 Co-activator, AR (gene 367) (UniProt P10275); experiment: OT_AR_ARSRC1_0960: Odyssey Thera (OT) 16-hour HEK293T Protein-Complementation Assay for Androgen Receptor/SRC-1 Co-activator (AID 2283353);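 note: actives raise the signal above DMSO so potency reflects increased AR and SRC-1 complex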
Summary of the method: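 Sixteen-hour cell assay: Venus halves fused to AR and SRC-1 in HEK293T report binding. Images at 488/635 nm give an N/C ratio in the 488 nm channel over ≥400 cells, analysed as signal increase over DMSO.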

[8] = biological target: Androgen Receptor/SRC-1 Co-activator, AR (gene 367) (UniProt P10275); experiment: OT_AR_ARSRC1_0480: Odyssey Thera (OT) 8-hour HEK293T Protein-Complementation Assay for Androgen Receptor/SRC-1 Co-activator (AID 2283354);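 note: hits raise the complementation signal above DMSO so AC50 marks enhancers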
Summary of the method: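 Split-Venus PCA, stable HEK293T, AR/SRC-1 fusions; 8 h exposure. Readout: 488nm N/C fluorescence ratio, ≥400 cells/image; fitted upward vs DMSO baseline.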

[9] = biological target: Bile acid receptor (Homo sapiens) (UniProt Q96RI1); experiment: NVS_NR_hFXR_Antagonist: NovaScreen (NVS) Nuclear Receptor Binding Assay for human Farnesoid X Receptor Antagonism (FXR) (AID 2283350)
Summary of the method: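 Antagonist-format time-resolved FRET binding assay with extracted human receptor protein, read 1 hour after compound addition. Compounds first screened at 25 uM in duplicate, then actives tested in concentration series, with loss of signal relative to DMSO.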

[10] = biological target: Retinoic acid receptor alpha (Homo sapiens) (UniProt P10276); experiment: NVS_NR_hRAR_Antagonist: NovaScreen (NVS) Nuclear Receptor Binding Assay for human Retinoic Acid Alpha Receptor Antagonism (RAR) (AID 2283358)
Summary of the method: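 Read-out: time-resolved FRET binding signal, 2 h post-dose, cell-free extracted protein. Antagonism scored as signal loss versus DMSO negative control. Primary single-concentration screen at 25 uM in duplicate; concentration series for actives.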

Measured: AC50

Sequence of Androgen Receptor/SRC-1 Co-activator, AR (gene 367) (P10275 whole entry, looked up, the tested form may be a part): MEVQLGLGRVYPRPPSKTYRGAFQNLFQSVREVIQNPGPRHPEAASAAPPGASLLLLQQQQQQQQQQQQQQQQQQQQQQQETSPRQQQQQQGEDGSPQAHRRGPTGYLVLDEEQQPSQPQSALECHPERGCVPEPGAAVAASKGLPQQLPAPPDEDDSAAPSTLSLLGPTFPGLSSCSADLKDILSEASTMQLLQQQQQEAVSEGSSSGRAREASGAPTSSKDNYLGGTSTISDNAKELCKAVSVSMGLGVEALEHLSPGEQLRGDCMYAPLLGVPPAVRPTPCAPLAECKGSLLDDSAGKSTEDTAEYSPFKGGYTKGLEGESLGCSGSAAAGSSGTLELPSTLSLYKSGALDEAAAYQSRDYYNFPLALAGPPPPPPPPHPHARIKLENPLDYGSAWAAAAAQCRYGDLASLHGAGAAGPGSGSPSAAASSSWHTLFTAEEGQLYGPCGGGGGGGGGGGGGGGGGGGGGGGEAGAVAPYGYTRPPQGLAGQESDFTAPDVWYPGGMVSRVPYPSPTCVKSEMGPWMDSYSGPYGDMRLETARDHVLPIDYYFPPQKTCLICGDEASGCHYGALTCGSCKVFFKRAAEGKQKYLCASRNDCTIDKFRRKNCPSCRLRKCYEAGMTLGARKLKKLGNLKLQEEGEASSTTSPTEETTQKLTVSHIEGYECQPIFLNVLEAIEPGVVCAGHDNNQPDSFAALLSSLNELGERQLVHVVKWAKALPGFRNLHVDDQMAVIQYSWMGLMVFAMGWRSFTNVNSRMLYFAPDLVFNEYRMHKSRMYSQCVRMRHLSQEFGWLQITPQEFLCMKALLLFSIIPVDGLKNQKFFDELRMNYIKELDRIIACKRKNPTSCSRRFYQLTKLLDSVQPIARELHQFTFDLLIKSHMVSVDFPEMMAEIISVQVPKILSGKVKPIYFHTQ
Sequence of Estrogen receptor beta (Homo sapiens) (Q92731 whole entry, looked up, the tested form may be a part): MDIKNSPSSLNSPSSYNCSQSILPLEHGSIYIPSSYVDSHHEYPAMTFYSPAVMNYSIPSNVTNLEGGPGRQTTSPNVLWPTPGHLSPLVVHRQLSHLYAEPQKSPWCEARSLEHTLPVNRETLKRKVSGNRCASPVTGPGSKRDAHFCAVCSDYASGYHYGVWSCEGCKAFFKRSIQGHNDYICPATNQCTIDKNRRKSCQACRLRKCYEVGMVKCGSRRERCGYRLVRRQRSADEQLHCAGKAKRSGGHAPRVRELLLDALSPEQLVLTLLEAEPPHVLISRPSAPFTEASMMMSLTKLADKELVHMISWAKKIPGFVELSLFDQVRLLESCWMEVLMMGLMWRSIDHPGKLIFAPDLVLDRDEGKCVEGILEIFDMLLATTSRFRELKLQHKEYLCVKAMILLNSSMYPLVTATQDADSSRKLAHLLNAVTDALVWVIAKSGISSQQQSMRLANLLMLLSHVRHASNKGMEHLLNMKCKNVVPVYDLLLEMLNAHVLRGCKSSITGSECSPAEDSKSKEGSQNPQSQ
Sequence of Estrogen receptor (Homo sapiens) (P03372 whole entry, looked up, the tested form may be a part): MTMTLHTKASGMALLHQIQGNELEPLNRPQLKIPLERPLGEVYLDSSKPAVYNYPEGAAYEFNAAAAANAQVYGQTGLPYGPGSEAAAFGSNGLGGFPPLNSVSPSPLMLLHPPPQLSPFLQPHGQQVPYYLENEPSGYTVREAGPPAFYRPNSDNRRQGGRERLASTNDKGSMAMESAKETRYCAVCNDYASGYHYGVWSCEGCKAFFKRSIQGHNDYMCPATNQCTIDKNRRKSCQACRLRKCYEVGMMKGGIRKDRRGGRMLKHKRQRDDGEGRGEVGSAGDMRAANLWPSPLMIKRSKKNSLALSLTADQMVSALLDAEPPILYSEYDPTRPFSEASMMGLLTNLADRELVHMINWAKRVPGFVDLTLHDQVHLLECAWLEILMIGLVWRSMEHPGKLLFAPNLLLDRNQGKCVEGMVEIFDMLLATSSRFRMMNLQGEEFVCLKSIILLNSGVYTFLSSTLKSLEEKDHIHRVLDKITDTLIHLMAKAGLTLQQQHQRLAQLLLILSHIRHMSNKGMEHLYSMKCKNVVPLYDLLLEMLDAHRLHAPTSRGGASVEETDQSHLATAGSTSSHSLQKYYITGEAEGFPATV
T1 sequence (P03372 whole entry, looked up, the tested form may be a part): as above
T1 sequence (Q92731 whole entry, looked up, the tested form may be a part): as the sequence (Q92731 whole entry, looked up, the tested form may be a part) above
Sequence of Retinoic acid receptor alpha (Homo sapiens) (P10276 whole entry, looked up): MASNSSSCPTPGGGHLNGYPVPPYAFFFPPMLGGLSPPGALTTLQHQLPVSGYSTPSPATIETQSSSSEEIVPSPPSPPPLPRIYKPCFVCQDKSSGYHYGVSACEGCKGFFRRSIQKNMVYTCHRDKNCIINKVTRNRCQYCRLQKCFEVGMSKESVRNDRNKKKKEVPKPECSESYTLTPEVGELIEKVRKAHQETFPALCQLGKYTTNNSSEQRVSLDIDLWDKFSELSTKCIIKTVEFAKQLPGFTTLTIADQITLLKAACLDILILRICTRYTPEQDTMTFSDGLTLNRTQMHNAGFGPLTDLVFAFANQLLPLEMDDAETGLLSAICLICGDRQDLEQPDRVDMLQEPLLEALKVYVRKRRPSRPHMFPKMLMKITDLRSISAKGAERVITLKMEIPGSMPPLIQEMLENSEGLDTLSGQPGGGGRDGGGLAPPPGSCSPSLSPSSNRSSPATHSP
Sequence of Bile acid receptor (Homo sapiens) (Q96RI1 whole entry, looked up): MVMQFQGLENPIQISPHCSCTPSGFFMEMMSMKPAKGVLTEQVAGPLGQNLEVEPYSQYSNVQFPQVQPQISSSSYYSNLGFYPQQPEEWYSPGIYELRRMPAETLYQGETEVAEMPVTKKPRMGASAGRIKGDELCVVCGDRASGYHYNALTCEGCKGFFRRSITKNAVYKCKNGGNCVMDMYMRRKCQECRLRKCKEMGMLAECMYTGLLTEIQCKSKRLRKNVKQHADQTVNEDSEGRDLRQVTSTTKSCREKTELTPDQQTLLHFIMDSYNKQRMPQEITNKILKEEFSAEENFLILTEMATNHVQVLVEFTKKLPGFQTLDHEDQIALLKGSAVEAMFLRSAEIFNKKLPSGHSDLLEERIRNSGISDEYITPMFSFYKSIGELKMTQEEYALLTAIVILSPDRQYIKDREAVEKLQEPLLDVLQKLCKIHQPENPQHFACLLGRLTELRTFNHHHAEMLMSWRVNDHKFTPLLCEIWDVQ
Sequence of rat Mineralocorticoid Receptor (MR), Nr3c2 (gene 25672) (P22199 whole entry, looked up): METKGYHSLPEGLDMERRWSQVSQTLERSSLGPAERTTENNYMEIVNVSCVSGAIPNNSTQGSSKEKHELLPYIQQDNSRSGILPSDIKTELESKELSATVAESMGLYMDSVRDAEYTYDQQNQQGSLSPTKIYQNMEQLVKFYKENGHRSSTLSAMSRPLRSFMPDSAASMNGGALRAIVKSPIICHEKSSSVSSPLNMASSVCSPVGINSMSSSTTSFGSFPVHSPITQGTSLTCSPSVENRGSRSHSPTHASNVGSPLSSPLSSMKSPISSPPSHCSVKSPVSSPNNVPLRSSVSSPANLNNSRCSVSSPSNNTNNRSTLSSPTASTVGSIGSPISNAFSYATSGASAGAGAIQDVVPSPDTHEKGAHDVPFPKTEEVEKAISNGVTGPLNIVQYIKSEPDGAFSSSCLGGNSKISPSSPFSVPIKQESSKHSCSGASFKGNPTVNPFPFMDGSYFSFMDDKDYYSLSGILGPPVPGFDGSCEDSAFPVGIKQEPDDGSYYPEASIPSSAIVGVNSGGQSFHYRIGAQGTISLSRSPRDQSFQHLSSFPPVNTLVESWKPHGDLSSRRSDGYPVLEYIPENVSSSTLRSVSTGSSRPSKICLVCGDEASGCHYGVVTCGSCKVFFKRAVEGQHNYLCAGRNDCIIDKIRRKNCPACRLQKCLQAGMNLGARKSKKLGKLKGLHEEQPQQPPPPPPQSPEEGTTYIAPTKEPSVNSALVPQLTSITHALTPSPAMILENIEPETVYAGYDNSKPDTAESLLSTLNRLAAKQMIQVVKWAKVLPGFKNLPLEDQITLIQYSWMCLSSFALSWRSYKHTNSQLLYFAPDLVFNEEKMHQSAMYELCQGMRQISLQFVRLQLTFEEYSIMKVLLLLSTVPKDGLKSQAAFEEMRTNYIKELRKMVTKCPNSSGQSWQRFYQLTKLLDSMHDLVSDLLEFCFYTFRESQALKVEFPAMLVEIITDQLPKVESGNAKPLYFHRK

COc1cc(Cl)c(OC)cc1Cl
inactive: [1] | [2] | [3] | [4] | [5]

CNC(=O)N(C)c1nnc(C(C)(C)C)s1
inactive: [1] | [2] | [3] | [4]

CCOc1nc(C(Cl)(Cl)Cl)ns1
inactive: [1] | [2] | [3] | [6] | [4] | [5]

CC(C)N1C(=O)N(c2ccccc2)CSC1=NC(C)(C)C
inactive: [1] | [2] | [3] | [8] | [4]
active: [7] 62.9 µM | [5] 21.1 µM

OC(c1ccc(Cl)cc1)(c1ccc(Cl)cc1)C(Cl)(Cl)Cl
inactive: [1] | [9] | [2] | [10]
active: [3] 11.8 µM | [4] 11.9 µM | [5] 12 µM

CCCCC(O)(Cn1cncn1)c1ccc(Cl)cc1Cl (stereo not drawn)
active: [7] 72.5 µM | [8] 75.8 µM
not listed: [6] | [10]
inactive: all other assays above

COC(=O)c1c(C(F)F)nc(C(F)(F)F)c(C2=NCCS2)c1CC(C)C
active: [3] 17.2 µM
not listed: [6] | [9] | [10]
inactive: all other assays above

N#Cc1c[nH]cc1-c1cccc2c1OC(F)(F)O2
inactive: [2]
active: [1] 31 µM

COP(=S)(OC)Oc1ccc([N+](=O)[O-])c(C)c1
inactive: [1] | [9] | [2] | [3] | [4] | [5]

COP(=S)(OC)SCn1nnc2ccccc2c1=O
not listed: [6] | [9] | [10]
inactive: all other assays above

Cc1nc(N(C)C)nc(OC(=O)N(C)C)c1C
inactive: [1] | [2] | [3] | [4] | [5]

Cc1cc(C)nc(Nc2ccccc2)n1
inactive: [1] | [2]

O=P(O)(O)CCCl
inactive: [1] | [2]

CCN(CC)C(=O)C(C)Oc1cccc2ccccc12 (stereo not drawn)
inactive: [1] | [2] | [3] | [4] | [5]

CCOP(=S)(OCC)Oc1nc(Cl)n(C(C)C)n1
inactive: [1] | [2]

CC(C)NC(=O)N1CC(=O)N(c2cc(Cl)cc(Cl)c2)C1=O
inactive: [1] | [2]

Cc1cnc(C2=NC(C)(C(C)C)C(=O)N2)c(C(=O)O)c1 (stereo not drawn)
not listed: [6] | [9] | [10]
inactive: all other assays above

CSC(=O)c1c(C(F)F)nc(C(F)(F)F)c(C(=O)SC)c1CC(C)C
active: [1] 47.1 µM | [3] 31.9 µM | [4] 31 µM | [5] 18.1 µM
inactive: [2]

CC1(C)CCC(=Cc2ccc(Cl)cc2)C1(O)Cn1cncn1 (stereo not drawn)
inactive: [1] | [2] | [3] | [4] | [5]
active: [7] 16.3 µM | [8] 15.5 µM

CC(C)=CC1C(C(=O)OCc2coc(Cc3ccccc3)c2)C1(C)C (stereo not drawn)
inactive: [1] | [2]

COCC(C)N(C(=O)CCl)c1c(C)csc1C (stereo not drawn)
inactive: [1] | [2] | [3] | [4]

CCNC(=O)NC(=O)C(C#N)=NOC
inactive: [1] | [9] | [2]

CCSC(=O)N1CCCCCC1
inactive: [1] | [2] | [3] | [4] | [5]

CCC(C)n1c(=O)[nH]c(C)c(Br)c1=O (stereo not drawn)
inactive: [1] | [2] | [3] | [4]

Clc1cccc(C(Cl)(Cl)Cl)n1
inactive: [1] | [2] | [3] | [7] | [8] | [4]

Nc1c(Cl)c(F)nc(OCC(=O)O)c1Cl
not listed: [6] | [9] | [10]
inactive: all other assays above

COCc1cnc(C2=NC(C)(C(C)C)C(=O)N2)c(C(=O)O)c1 (stereo not drawn)
active: [9] 30.3 µM
not listed: [6]
inactive: all other assays above

CC(C)C1(C)N=C(c2ncccc2C(=O)O)NC1=O (stereo not drawn)
inactive: [1] | [9] | [2]

CC1(C)C(C(=O)OC(C#N)c2cccc(Oc3ccccc3)c2)C1(C)C (stereo not drawn)
inactive: [1] | [2] | [3] | [4] | [5]

CN/C(=N\[N+](=O)[O-])NCc1cnc(Cl)s1
inactive: [1] | [2] | [3] | [4]

CCOP(=O)(OCC)Oc1nc(Cl)c(Cl)cc1Cl
active: [7] 33.2 µM
not listed: [6] | [9]
inactive: all other assays above

O=C(Nc1ccccc1-c1ccc(Cl)cc1)c1cccnc1Cl
inactive: [1] | [2] | [3] | [4] | [5]

CO/N=C(/C1=NOCCO1)c1ccccc1Oc1ncnc(Oc2ccccc2Cl)c1F
inactive: [1] | [2]
